The whole screen tested about 48,000 compounds, of which about 13,000 (27%) showed an effect of 50% or more. This is one part of the list.
test system: Wolbachia pipientis; assay: Anti-Wolbachia Cell-Based Screen; assay type: functional; design: scale not given: in the data most compounds retested in dose-response had high values; conditions: 5 µM

SMILES | Percent Effect [%]
Cc1cc2nc(CO[C@H]3CN(C4CCCCC4)C[C@H]3F)[nH]c2cc1C | 9.281
O=C(NCC1CC1)[C@@H]1C[C@@H]2CCN(Cc3ccoc3)C[C@@H]2O1 | 93.16
COc1ccc(CC(=O)Nc2c(C)nc(N3CCOCC3)nc2C)cc1 | 11.03
CCn1nc2c(cc1=O)CN(CCOc1cccc(C#N)c1)CC2 | -9.961
Cc1ccc(C(=O)N2CC(C(N)=O)O[C@H](C)C2)c(F)c1 (stereo partly drawn) | -9.152
Cc1cc(C(=O)N2CCc3ncnc(N4CCSCC4)c3CC2)[nH]n1 | -7.195
CSc1ccsc1C(=O)NC(Cc1ccccc1)C(N)=O (stereo not drawn) | -23.55
CCC(NCc1ccccc1Cl)c1ccccc1OCC(=O)NC (stereo not drawn) | -10.16
O=C(c1cnccn1)N1CCc2onc(CN3CCCC3)c2C1 | 10.5
OCC1(CCOc2ccccc2)CCCN(c2ccc(Cl)cn2)C1 (stereo not drawn) | 19.44
Cc1ccccc1CN(Cc1ccccn1)C(=O)CNS(C)(=O)=O | -13.04
O=C(NCCO)Nc1c(F)cccc1Oc1ccccc1 | 2.837
CCc1nccn1CC(=O)Nc1cccc(C(=O)OC)c1 | 94.76
CS(=O)(=O)NCC1CCCN(Cc2ccc(F)c3cccnc23)C1 (stereo not drawn) | -1.722
COc1ccccc1CNC(=O)C1=NN(c2ccc(C)cc2)C(=O)CN1 | 1.348
COCCN1CCN(CC(=O)N(C)Cc2ccsc2)CC1 | -3.337
O=C(CCCc1nc2ccccc2[nH]1)N1CCCC1c1ccccn1 (stereo not drawn) | -11.11
COCCn1/c(=N\C(=O)CN(C)S(C)(=O)=O)sc2cc(OC)ccc21 | -16.36
O=C(CNC(=O)c1c[nH]c2ccccc12)NCCCn1ccnc1 | 13.72
COc1ccc(Cl)cc1C(=O)N1C[C@@H](NC(=O)N(C)C)[C@H](C(C)C)C1 | 96.11
c1cncc(COCC2C[C@@H]3OCCN(Cc4cccnc4)[C@H]3C2)c1 (stereo partly drawn) | 111.6
O=C1COc2ccc(S(=O)(=O)NC3CC3)c3c2N1CCC3 | -10.68

SMILES | Percent Effect [%]
COCC(=O)N[C@H]1C[C@@H](Cc2cc(CN3CCOCC3)on2)C1(C)C | -1.513
Cc1c(C(=O)NC(C)CC(=O)c2cccs2)cnn1C (stereo not drawn) | 85.26
CSCC(=O)N1CCc2nc(C)nc(NCc3ccccc3)c2CC1 | -12.22
CCCc1nc(C)c(C(=O)NCC2CCN(C3CC3)C2)s1 (stereo not drawn) | 9.564
Cc1cc(NC(=O)NCC(C)N2CCOCC2)n(C)n1 (stereo not drawn) | 113
Cn1cc(C(=O)N2CCC(c3cc(CCO)n(C)n3)C2)cn1 (stereo not drawn) | 181.5
CN(C)CC1(O)CCCN(C(=O)Cn2ccc3ccccc32)CC1 (stereo not drawn) | -35.57
Cn1ccnc1COc1ccc(CN2CCN(CCO)CC2)cc1 | -5.223
Cc1nc(CN(C)C2CCN(CCn3cc(C#N)cn3)C2)no1 (stereo not drawn) | 105.6
O=C1Nc2ccccc2CNC12CCN(CC1CCCC1)CC2 | 118.7
Cc1noc([C@@H]2C[C@H](NC(=O)C3CCCCC3)CN2C)n1 | -5.582
COc1ccc(NC(=O)C(c2ccc(OC)cc2)N2CCOCC2)cc1 (stereo not drawn) | 109.2
COc1ccc(Cl)cc1-c1cc(NC(=O)C2COCCO2)[nH]n1 (stereo not drawn) | -1.485
COCc1nc2ncc3c(=O)n(-c4ccc(C(C)=O)cc4)ccc3n2n1 | 38.7
Cc1cnc(N2C[C@H]3CN(Cc4csc(C)n4)C(=O)[C@H]3C2)nc1.O=C(O)C(F)(F)F | -0.6865
COCC(C)NC(=O)NCCc1cccc(OC)c1O (stereo not drawn) | -7.103
CCOc1ccc(NS(=O)(=O)c2cc(C)c(C(=O)O)s2)cc1F | -1.908
Cc1ncc(CN2CCOCC2)c2cc(C(=O)c3ccc(Br)cc3)oc12.Cl | 126.2
COc1ccc(C(C)N(C)Cc2c(C(C)(C)C)[nH]c3ncccc23)cc1 (stereo not drawn) | 103.1
COc1cccc(OCCc2cncc(C(N)=O)c2)c1 | -19.41
COCCC1(CO)CCCN(C(=O)c2cc(C#N)c(=O)[nH]c2C)C1 (stereo not drawn) | 6.218
COCc1noc(CCNc2ncnc3c2CCNCC3)n1 | 1.85

SMILES | Percent Effect [%]
CNC(=O)[C@@H]1C[C@H]2CN(C(=O)c3ccco3)C[C@H]2N1C(C)C.O=C(O)C(F)(F)F | 99.89
O=C(NCC1CC1)c1cc(Br)cnc1N1CCCCC1 | 74.44
Cc1cc(C)n(CC2CN(Cc3nc4ccccc4s3)CCO2)n1 (stereo not drawn) | 100.5
CCN(Cc1ccoc1)c1ncc(S(N)(=O)=O)s1 | -17.75
c1cc(CN2CCOC[C@H]2c2nc(-c3ccncc3)c[nH]2)ccn1 | -7.2
O=C(O)C(F)(F)F.O=C1COC2(CCN(c3ccccn3)CC2)CN1 | -3.085
CCOc1ccc(NC(=O)c2cc(C)c(C)o2)cc1CO | -26.64
O=C(c1nc(Cc2c[nH]c3ccccc23)no1)N1CCCC1 | 91.24
Cl.O=S(=O)(c1ccc(Cl)cc1)N1CCc2nc(C3CCNCC3)ncc2C1 | 112
CCOc1cccc(NCc2cnc(N3CCN(C)CC3)nc2)n1 | 6.944
Nc1nnc(CCCNc2ncnc3c2CCN(C(=O)C2CC2)C3)s1 | 2.255
COc1ccccc1[C@@H]1CN(Cc2nccn2C)C[C@H]1C(=O)O | -20.61
Cc1nonc1C1CCCN1C(=O)c1cc2n(n1)CCCN(C(C)C)C2 (stereo not drawn) | 4.032
CCOc1ccc(C(=O)N2CCCC2c2c(C)nn(C)c2OC)cn1 (stereo not drawn) | 122.4
Cc1ccc(-n2nnc(C(=O)O)c2C)c(C)c1 | 89.24
CS(=O)(=O)CC(=O)N(CCN1CCOCC1)Cc1ccco1 | -25.1
COc1ccc(OC)c(Sc2ncccc2C(=O)NCC2CC2)c1 | 167.1
Cc1nc(C)n(CC2CCCN(c3ncnc4c3CCC4)C2)n1 (stereo not drawn) | -12.81
CCCNC(=O)CN1CCOC(CC)C1 (stereo not drawn) | -15.19
COc1cccc(CNC[C@H]2COCc3nc4cccnc4n32)n1 | -3.627
CCOCc1ncn2c1CN(S(=O)(=O)c1ccc(C)cc1)CC2 | 1.086
C[C@@H]1CN(C(=O)c2nc3ccc(Cl)cn3c2-c2ncc[nH]2)C[C@H](C)O1 | 103.5

SMILES | Percent Effect [%]
CNC(=O)COC1COC2(CCN(Cc3cccnc3)CC2)C1.O=C(O)C(F)(F)F (stereo not drawn) | 120
CNc1ncc(C(=O)N2CCCC(CO)(CCCOC)C2)cn1 (stereo not drawn) | -3.097
Cc1nc(C)n(CC2CCCN2CC(=O)Nc2cc(C)on2)n1 (stereo not drawn) | 98.7
CN(Cc1noc(C2CC2)n1)C1CCN(CCc2cccs2)C1 (stereo not drawn) | 86.2
Cc1ccc(-c2cc(C(=O)N(C)Cc3noc4c3CCCC4)[nH]n2)s1 | 126
CS(=O)(=O)CCNCc1ccc(OCc2cscn2)cc1 | -7.403
Cn1nnnc1SCCNC(=O)CC1CCc2ccccc21 (stereo not drawn) | 1.963
Cc1cnc(C(=O)N2CCC3(CCCN(c4nncs4)C3)C2)cn1 (stereo not drawn) | -22.67
COc1cc(Nc2c(C#N)c(=O)n(C)c(=O)n2C)cc(OC)c1 | 0.2169
Cc1ccc(CN2CCOC3(CCN(C(=O)N4CCCC4)CC3)C2)cc1.O=C(O)C(F)(F)F | -8.825
CN1CCN(C(=O)c2n[nH]c3c2CCN(Cc2nccs2)C3)CC1 | -5.603
CCCc1noc(CN(C)C(=O)C2COc3ccccc3C2)n1 (stereo not drawn) | -0.2082
Cl.Cn1nc(C2CCN(C(=O)CCN3CCOCC3)CC2)c2cccnc21 | 110.8
c1ccc2c(c1)CC(N1CCCN(Cc3cccc4nonc34)CC1)C2 | -60.59
CCOc1ccnc(NCc2nc(C)cc(C(F)(F)F)n2)n1 | -1.038
CN1C[C@@H]2CN(C(=O)NCc3cccc(F)c3)CCC[C@]2(C(=O)O)C1.O=C(O)C(F)(F)F | -0.5828
Cc1ncc(CNC(=O)Nc2cc(C(F)(F)F)c[nH]c2=O)s1 | -11.29
COc1cccc(OC2CN(C(=O)CCn3cnnn3)C2)c1 | -0.2846
CCOC(=O)[C@]12CCCN(Cc3nccs3)C[C@H]1CN(CC(C)C)C2.O=C(O)C(F)(F)F.O=C(O)C(F)(F)F | 11.11
CC(c1nnc(-c2ccccc2)o1)N1CCC(Nc2ccccc2)CC1 (stereo not drawn) | 109.3
CN(Cc1cc(Br)c2c(c1)OCO2)Cc1cscn1 | 2.814
COc1cccc(OC)c1-c1ccnc2cc(CC(=O)NC(C)C)nn12 | 87.37

SMILES | Percent Effect [%]
CCOCC1CC2(CCN(C(=O)c3ccccn3)CC2)CO1.O=C(O)C(F)(F)F (stereo not drawn) | -17.18
CC1(C)CNC(=O)CN(C(=O)COc2ccccc2)C1 | 99.32
Cc1cccc(CN2CCn3cc(CNC(=O)CC4CC4)nc3C2)n1 | 3.137
OC1(CN2CCCCC2)CCN(c2ccc(C(F)(F)F)cn2)C1 (stereo not drawn) | 107.5
O=C(CNC(=O)c1ccccc1Cl)Nc1nccs1 | 1.164
CN(C)S(=O)(=O)N1CCN(c2nccc(C(F)(F)F)n2)CC1 | -20.82
CC(C)N1[C@H](Cn2cncn2)C[C@@H]2CN(Cc3ccsc3)CC[C@@H]21.O=C(O)C(F)(F)F | 4.812
CCOCCN1CCc2cncnc2C1 | 24.85
O=C1OC2(CCNCC2)CN1CC(=O)N1CCC1c1cccs1 (stereo not drawn) | -13.03
CNC(=O)c1cccc(NC(=O)NCc2ccccc2)c1C | 3.946
COCC1Cn2nnc(-c3cnn(C)c3)c2CN1Cc1ccc(C)s1.O=C(O)C(F)(F)F (stereo not drawn) | -9.357
CCc1oc(C(=O)NCCSc2ncn[nH]2)cc1CN1CCCC1 | 77
Cc1ccccc1CCC1CCCN(Cc2c(C)[nH]c(=O)[nH]c2=O)C1 (stereo not drawn) | 11.3
CCCc1n[nH]c(C2CN(Cc3nnc(C4CC4)n3C)CCO2)n1 (stereo not drawn) | -1.998
N#Cc1ccnc(N2CCN(C3CCOC3=O)CC2)c1 (stereo not drawn) | -3.021
Cc1nc(CN2CCN(c3ccc4nncn4n3)C(C)C2)oc1C (stereo not drawn) | 98.31
O=C(Nc1ccccn1)N(CCO)Cc1ccsc1 | -7.906
O=C(NCCCn1nc2ccccn2c1=O)NC1CCC(O)CC1 (stereo not drawn) | -5.846
Cc1cc(CN2C[C@@H](C)[C@@]3(CCN(CC(=O)N(C)C)C3=O)C2)oc1C.O=C(O)C(F)(F)F | 15.48
Cn1c(C(=O)N2CCC(C(N)=O)C2)c(Cl)c2ccccc21 (stereo not drawn) | 50.27

Reference: ChEMBL document CHEMBL3988442, “University of Dundee, Small-Polar-MMV Screening Library” (2021)
